Sampled rows, rich in hits. Any-hit rate of the full collection: about 18%.
DT40 TDP1 CPT: growth inhibition of DT40 Tdp1-/-;hTDP1 cells with camptothecin (screen for TDP1 inhibitors). chicken DT40 Tdp1-/-;hTDP1 cells + 20 nM CPT, ATP luminescence, 48 h. Potency, µM (series often up to 46.2 µM), for the others: at the top dose activity change, negative = growth inhibition, hits mostly inhibitors. 420,000 tested, 12% active. AID 686979; note: nearly all actives have a fitted effect of over 55% in size
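Chicken DT40 Tdp1-/- cells stably complemented with human TDP1 were seeded at 400 cells/well in medium containing 20 nM camptothecin, exposed to pin-transferred compounds, and grown at 37 °C for at least 48 hr. Viability was read as ATP luminescence.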
TDP1 block: blocks human tyrosyl-DNA phosphodiesterase 1. Q9NUW8. recombinant TDP1, AlphaScreen DNA substrate cleavage. Potency, µM (top dose mostly 130 µM), for the others: top-dose activity change, negative = inhibition, actives largely listed as inhibitors. AID 485290. 350,000 tested, 0.28% active; note: nearly all actives have a fitted effect of over 40% in size
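Here, a 5' biotin and 3' phosphotyrosine-FITC DNA oligonucleotide reports Tdp1 activity: intact substrate bridges AlphaScreen beads, while cleavage leaves a 3' phosphate and drops signal. All incubations at room temperature.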
KAT2A inh: blocks human GCN5L2 histone acetyltransferase; 390,000 tested, 0.21% active; Q92830; Potency, µM (highest dose often 58.9 µM), for the others: at the top dose activity change, negative = inhibition, most hits filed as inhibitors; GCN5L2 HAT assay, ThioGlo1 CoA-SH fluorescence
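Enzyme at 20nM final was mixed with library compounds for 15 min at room temperature. Peptide H3(1-25) at 75uM, acetyl-CoA at 70uM and ThioGlo1 at 50uM were then added. Plates were read immediately and after 20 min (Ex340nm/Em540nm).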
PLK1 PBD block: PLK1 (human) polo-box domain binding inhibition; P53350; Plk1 PBD binding of FITC phosphopeptide, fluorescence polarization; Potency, µM, without a hit: max response, negative = inhibition, usual class: inhibitors; 360,000 tested, 2.8% active; AID 720504; note: series mostly up to about 57 µM; nearly all actives have a fitted effect of over 65% in size
VDR inh: blocks the human vitamin D receptor; P11473; Potency, µM, for the others: max response, negative = inhibition, actives largely listed as inhibitors; VDR-SRC2-3 peptide fluorescence polarization, 2 h; 400,000 tested, 0.93% active
Target sequence (P11473 whole entry, looked up): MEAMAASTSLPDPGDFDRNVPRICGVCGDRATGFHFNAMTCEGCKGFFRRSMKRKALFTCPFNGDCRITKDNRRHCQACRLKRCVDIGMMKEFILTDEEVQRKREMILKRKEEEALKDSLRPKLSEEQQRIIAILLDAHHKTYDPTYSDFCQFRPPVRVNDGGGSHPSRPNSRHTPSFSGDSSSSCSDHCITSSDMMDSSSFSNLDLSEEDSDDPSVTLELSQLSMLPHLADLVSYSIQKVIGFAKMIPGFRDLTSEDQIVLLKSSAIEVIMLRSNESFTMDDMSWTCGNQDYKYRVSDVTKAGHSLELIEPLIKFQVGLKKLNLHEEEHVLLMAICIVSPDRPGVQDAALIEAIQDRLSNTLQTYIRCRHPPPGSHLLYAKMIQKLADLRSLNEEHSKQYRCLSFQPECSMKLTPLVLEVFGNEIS
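After 23 nl compound addition and a short centrifugation, plates sat for 2 hours at ambient temperature; polarization of fluorescence then indicated loss of VDR binding to peptide SRC2-3.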
DT40 TDP1 no CPT: qHTS for Inhibitors of human tyrosyl-DNA phosphodiesterase 1 (TDP1): qHTS in cells in absence of CPT; Potency, µM (highest dose often 46.2 µM), for inactives: top-dose activity change, negative = growth inhibition, actives largely listed as inhibitors; DT40 Tdp1-/- hTDP1 cells, no CPT, ATP luminescence, 48 h; AID 686978, 2013; 420,000 tested, 15% active; note: nearly all actives have a fitted effect of over 55% in size
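Seeded 400 DT40-hTDP1 cells/well (vehicle DMSO, no 20 nM CPT); pinned compounds; ≥48 hr at 37 °C; CellTiter-Glo luminescence as viability measure.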
* marks the source's active call; other numbers are inactive results; ? = inconclusive; . = no result given; [ ] = dose if it differs, or a comment. Calls come from the whole dose curve; as a rule, active = well fitted curve in the direction sought with a large enough effect; inconclusive = small, poorly fitted or top-dose-only effect, or another doubt; inactive = no such curve, though single readings can be large; an effect the other way counts as inactive or inconclusive. % is set by controls: 0 for no effect and ±100 for the full control effect; potency is the fitted concentration of half-maximal effect.

SMILES	DT40 TDP1 CPT	TDP1 block	KAT2A inh	PLK1 PBD block	VDR inh	DT40 TDP1 no CPT
O=C(Cn1cnc2ccccc21)N/N=C/c1cccs1	5%	8%	-2%	-5%	15%	-5%
CCc1ccc(NC(=O)CC2C(=O)N(c3ccc(C)cc3)C(=O)N2CCc2ccncc2)cc1 (stereo not given)	?	5%	-1%	-5%	3%	23µM*
CC(=O)O[C@H]1C[C@@]2(C)[C@@H](C[C@@H](O)[C@H]3[C@@]4(C)CC[C@@H](O)[C@@H](C)[C@@H]4CC[C@@]32C)/C1=C(\CCC=C(C)C)C(=O)O	?	.	-8%	0%	?	?
CCN(Cc1ccccc1)Cc1c(O)ccc2c(=O)c(-c3ccccc3Cl)c(C(F)(F)F)oc12	18µM*	.	-8%	.	24%	?
CCOc1ccc(NC(=O)CSc2nc(C)cc(C)n2)cc1	?	3%	0%	3%	-11%	?
CNc1nc(NC#N)nc(SC)n1	21µM*	.	21%	30µM*	?	?
CC1(C)CC(NC2C3CC4CC(C3)CC2C4)CC(C)(C)N1 (stereo not given)	18µM*	3%	-9%	5%	7%	15µM*
COc1ccc(-n2nc3c(N4CCC(C(=O)NCC(C)c5ccccc5)CC4)nnc(C)c3c2C)cc1 (stereo not given)	?	3%	2%	6.7µM*	?	?
Cc1ccc(Cn2c(C(=O)Nc3ccc(Cl)cc3)cc3sccc32)cc1	?	1%	-12%	.	11%	-28%
Cc1ccc(S(=O)Cc2nc(-c3ccc(C(=O)NCc4cccc(C)c4)cc3)oc2C)cc1 (stereo not given)	10%	-3%	-1%	.	2%	?
CC1CN(C(=O)N2c3ccccc3Sc3ccccc32)CC(C)O1 (stereo not given)	12µM*	-3%	-11%	-3%	?	12µM*
CC(C)(C)c1csc(NC(=O)Cn2c(=O)oc3ccccc32)n1	16µM*	0%	-18%	27µM*	8%	?
Cc1ccc(OCC(O)CN2CCOCC2)c(C)c1 (stereo not given)	-11%	.	11%	-7%	5%	-16%
COc1ccc(/C=N/NC(=S)Nc2ccccc2[N+](=O)[O-])cc1O	6.5µM*	-3%	-6%	-9%	1%	4.6µM*
COc1ccccc1-c1nnc(C2CCN(C(=O)c3cccc(C)c3)CC2)o1	?	1%	0%	.	1%	?
Cc1ccc(NC(=O)c2nc(S(C)(=O)=O)ncc2N(Cc2ccco2)Cc2cccs2)c(C)c1	?	5%	-17%	.	-18%	21µM*
CCOC(=O)C1=C(C)NC(C)=C(C(=O)OCC)C1c1ccc(OC)cc1	15µM*	0%	-13%	-7%	5%	23µM*
CCOc1ccc(OCCNC(=O)c2cc(C3CC3)nc3c2cnn3C(C)C)cc1	16µM*	-6%	-11%	-12%	-14%	5.2µM*
Cc1cc(N2CCCCCC2)nc(-c2ccccc2O)n1	?	?	-10%	-7%	15%	?
Cc1c(C(=O)N2CCOc3ccc(Cl)cc3C2)sc2ncnc(NCCc3ccccn3)c12	-11%[9.04 µM]	.	.	.	.	?
CC(=O)Nc1sc2c(c1C(N)=O)CCCC2	-2%	-1%	?	-10%	4%	-5%
CSc1nccc(Oc2ccc(C#N)cc2)n1	2%	1%	-4%	-14%	11%	-13%
